A short description of assay [1]: NCI Yeast Anticancer Drug Screen. Data for the rad50 strain (AID 155).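 Note: 0% = growth of vehicle-only cultures of the same strain.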 The conditions noted are these: S. cerevisiae rad50 strain growth inhibition, stronger effect = higher value. A digest of the protocol: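 Growth of the mutant yeast was measured after compound exposure and referenced to vehicle-treated cultures.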
A short description of assay [2]: NCI Yeast Anticancer Drug Screen. Data for the mec2-1 strain (AID 157). The settings on record: S. cerevisiae mec2-1 strain, stronger effect = higher value. The gist of the method:
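Readout is yeast growth inhibition, normalised to vehicle-treated controls, in the mec2-1 strain exposed to compound.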

A short description of assay [3]: NCI Yeast Anticancer Drug Screen. Data for the sgs1 mgt1 strain (AID 161).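 Note: 0% = growth of cultures given vehicle only.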 The settings on record: S. cerevisiae sgs1 mgt1 strain, stronger effect = higher value. A digest of the protocol:
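Yeast cells carrying a defined DNA-repair defect were exposed to test compounds. Growth inhibition was measured relative to vehicle-treated controls.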

Assay [4] in a line: NCI Yeast Anticancer Drug Screen. Data for the cln2 rad14 strain (AID 165).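 Note: 0% = growth equal to vehicle treated cultures.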 The settings on record: S. cerevisiae cln2 rad14 strain, stronger effect = higher value. A digest of the protocol: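 Relative to vehicle controls, growth inhibition of compound-treated cln2 rad14 yeast was recorded.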
Assay [5] is described as follows: NCI Yeast Anticancer Drug Screen. Data for the bub3 strain (AID 167). The conditions noted are these: S. cerevisiae bub3 mutant strain, stronger effect = higher value. The gist of the method: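 Whole-cell yeast assay. The mutant strain was incubated with compounds, and growth inhibition was determined by comparison with vehicle-treated cells.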
Assay [6] is described as follows: NCI Yeast Anticancer Drug Screen. Data for the mlh1 rad18 strain (AID 175). The settings on record: S. cerevisiae mlh1 rad18 strain growth inhibition, stronger effect = higher value. The gist of the method: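 Test agents were incubated with a yeast strain of defined genotype (DNA damage repair defect). Inhibition of growth was derived by comparison with vehicle-exposed cultures.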

Setting [7] is: at 5.0 µM (retest, dose inferred, filed as 0.5).
The mark [8] stands for this setting: at 50.0 µM (retest, dose inferred, filed as 5.0).

This is part of a sample that, as a whole, favours compounds with a hit. Of some 79,000 tested, about 15% had one in any assay. A number with no mark means an inactive call. Activity calls are given as the source filed them. Cut-off read from the data, not from the text of the source: active = growth inhibition above about 70%; inactive = the rest.

For ten molecules, growth inhibition results are on record in PubChem BioAssay (NCI).

In the case of `CCCCn1c(C)nc2cc(C(F)(F)F)cc(N)c21`, the growth inhibition in assay [1] (setting [7]) was 0%; in assay [1] (setting [8]), 41%; in assay [1] (at 50.0 µM), 78.6% (active); in assay [2] (setting [7]), -4%; in assay [2] (setting [8]), 35%; in assay [2] (at 50.0 µM), 48.3%. In addition, the growth inhibition is 0% in assay [3] (setting [7]); 31% in assay [3] (setting [8]); 93.6% (active) in assay [3] (at 50.0 µM); -5% in assay [4] (setting [7]); 8% in assay [4] (setting [8]); 6.6% in assay [4] (at 50.0 µM). In addition, the growth inhibition is -8% in assay [5] (setting [7]); 10% in assay [5] (setting [8]); 31.9% in assay [5] (at 50.0 µM); -11% in assay [6] (setting [7]); 65% in assay [6] (setting [8]); 43.5% in assay [6] (at 50.0 µM).

As for `O.O.O=Cc1cc(Br)cc(Br)c1O.O=Cc1cc(Br)cc(Br)c1O.[Co]`, the growth inhibition in assay [1] (setting [7]) is 58%; in assay [1] (setting [8]), 99% (active); in assay [1] (at 50.0 µM) it was 99.2% (active); in assay [2] (setting [7]) it was 25%; in assay [2] (setting [8]), 99% (active); in assay [2] (at 50.0 µM), 96.7% (active). Also, the growth inhibition in assay [3] (setting [7]) is 37%; in assay [3] (setting [8]) it was 89% (active); in assay [3] (at 50.0 µM) it was 99% (active); in assay [4] (setting [7]), 15%; in assay [4] (setting [8]) it was 99% (active); in assay [4] (at 50.0 µM), 89.5% (active). The growth inhibition in assay [5] (setting [7]) is 53%; in assay [5] (setting [8]) it was 99% (active); in assay [5] (at 50.0 µM), 90.5% (active); in assay [6] (setting [7]), 79% (active); in assay [6] (setting [8]), 99% (active); in assay [6] (at 50.0 µM) it was 99.2% (active).

With `C(/Cc1ccc2c(c1)OCO2)=N\NC1=NCCCCN1`, the growth inhibition is -3% in assay [1] (setting [7]); -18% in assay [1] (setting [8]); 15.7% in assay [1] (at 50.0 µM); -3% in assay [2] (setting [7]); -5% in assay [2] (setting [8]); -7.25% in assay [2] (at 50.0 µM). For the same molecule, the growth inhibition in assay [3] (setting [7]) was -2%; in assay [3] (setting [8]), -15%; in assay [3] (at 50.0 µM) it was -16.2%; in assay [4] (setting [7]), 0%; in assay [4] (setting [8]) it was -17%; in assay [4] (at 50.0 µM) it was 28.8%. Moreover, the growth inhibition in assay [5] (setting [7]) was -1%; in assay [5] (setting [8]), -20%; in assay [5] (at 50.0 µM) it was 3.2%; in assay [6] (setting [7]), 0%; in assay [6] (setting [8]) it was -18%; in assay [6] (at 50.0 µM), -6.5%.

On to `Oc1cc(Cc2ccccc2)c(Cc2ccccc2)cc1O`, for which the growth inhibition was -32% in assay [1] (setting [7]); 96% (active) in assay [1] (setting [8]); 89.2% (active) in assay [1] (at 50.0 µM); -26% in assay [2] (setting [7]); 98% (active) in assay [2] (setting [8]); 91% (active) in assay [2] (at 50.0 µM). Further, the growth inhibition in assay [3] (setting [7]) is -8%; in assay [3] (setting [8]), 96% (active); in assay [3] (at 50.0 µM), 92.1% (active); in assay [4] (setting [7]), -1%; in assay [4] (setting [8]), 97% (active); in assay [4] (at 50.0 µM), 89.8% (active). In addition, the growth inhibition in assay [5] (setting [7]) is -23%; in assay [5] (setting [8]) it was 97% (active); in assay [5] (at 50.0 µM), 91.5% (active); in assay [6] (setting [7]) it was -43%; in assay [6] (setting [8]), 96% (active); in assay [6] (at 50.0 µM), 88.2% (active).

For `COc1cc(C=O)c(Cl)cc1O`, the growth inhibition in assay [1] (setting [7]) was 2%; in assay [1] (setting [8]), 21%; in assay [1] (at 50.0 µM), 55%; in assay [2] (setting [7]), 1%; in assay [2] (setting [8]), 43%; in assay [2] (at 50.0 µM), 67%. Besides, the growth inhibition in assay [3] (setting [7]) was 1%; in assay [3] (setting [8]), 47%; in assay [3] (at 50.0 µM), 90% (active); in assay [4] (setting [7]) it was -4%; in assay [4] (setting [8]), 25%; in assay [4] (at 50.0 µM), 60.2%. For the same molecule, the growth inhibition was -2% in assay [5] (setting [7]); 14% in assay [5] (setting [8]); 44.5% in assay [5] (at 50.0 µM); 2% in assay [6] (setting [7]); 34% in assay [6] (setting [8]); 77.8% (active) in assay [6] (at 50.0 µM).

Take `C=CC(=C)OC`: the growth inhibition is 0% in assay [1] (setting [7]); 14% in assay [1] (setting [8]); 10.4% in assay [1] (at 50.0 µM); -8% in assay [2] (setting [7]); 0% in assay [2] (setting [8]); 20.3% in assay [2] (at 50.0 µM). The growth inhibition was -2% in assay [3] (setting [7]); 1% in assay [3] (setting [8]); 19.1% in assay [3] (at 50.0 µM); 1% in assay [4] (setting [7]); 8% in assay [4] (setting [8]); 69.9% in assay [4] (at 50.0 µM). The growth inhibition in assay [5] (setting [7]) is 2%; in assay [5] (setting [8]), -2%; in assay [5] (at 50.0 µM) it was 39%; in assay [6] (setting [7]), 2%; in assay [6] (setting [8]) it was 4%; in assay [6] (at 50.0 µM) it was 7.5%.

In the case of `Oc1c(Br)cc(Br)c2cccnc12`, the growth inhibition in assay [1] (setting [7]) was 93% (active); in assay [1] (setting [8]) it was 97% (active); in assay [1] (at 50.0 µM) it was 98.7% (active); in assay [2] (setting [7]), 35%; in assay [2] (setting [8]) it was 97% (active); in assay [2] (at 50.0 µM), 98.9% (active). Also, the growth inhibition in assay [3] (setting [7]) is 88% (active); in assay [3] (setting [8]), 97% (active); in assay [3] (at 50.0 µM), 98.5% (active); in assay [4] (setting [7]), 82% (active); in assay [4] (setting [8]), 97% (active); in assay [4] (at 50.0 µM) it was 97.3% (active). Further, the growth inhibition is 28% in assay [5] (setting [7]); 88% (active) in assay [5] (setting [8]); 98.3% (active) in assay [5] (at 50.0 µM); 96% (active) in assay [6] (setting [7]); 96% (active) in assay [6] (setting [8]); 98.4% (active) in assay [6] (at 50.0 µM).

`CC(=O)OCCCCCCCCCCCCCCO`: the growth inhibition was -1% in assay [1] (setting [7]); 98% (active) in assay [1] (setting [8]); 50% in assay [1] (at 50.0 µM); 0% in assay [2] (setting [7]); 99% (active) in assay [2] (setting [8]); -15.1% in assay [2] (at 50.0 µM). Moreover, the growth inhibition in assay [3] (setting [7]) is -4%; in assay [3] (setting [8]), 99% (active); in assay [3] (at 50.0 µM), -1.2%; in assay [4] (setting [7]), -3%; in assay [4] (setting [8]), 98% (active); in assay [4] (at 50.0 µM), -33.1%. Also, the growth inhibition in assay [5] (setting [7]) was 1%; in assay [5] (setting [8]), 99% (active); in assay [5] (at 50.0 µM) it was 43%; in assay [6] (setting [7]), -2%; in assay [6] (setting [8]), 98% (active); in assay [6] (at 50.0 µM), 4.25%.

`C=CC[C@]1(C(C)Cc2ccc(OC)c(OC)c2)C[C@@H](OC)C=CC1=O` (stereo not given in full): the growth inhibition in assay [1] (setting [7]) is -7%; in assay [1] (setting [8]), 89% (active); in assay [1] (at 50.0 µM), 88% (active); in assay [2] (setting [7]), 8%; in assay [2] (setting [8]) it was 89% (active); in assay [2] (at 50.0 µM), 93% (active). In addition, the growth inhibition is 0% in assay [3] (setting [7]); 85% (active) in assay [3] (setting [8]); 88.8% (active) in assay [3] (at 50.0 µM); 13% in assay [4] (setting [7]); 86% (active) in assay [4] (setting [8]); 88.5% (active) in assay [4] (at 50.0 µM). The growth inhibition was 7% in assay [5] (setting [7]); 92% (active) in assay [5] (setting [8]); 89.5% (active) in assay [5] (at 50.0 µM); -1% in assay [6] (setting [7]); 92% (active) in assay [6] (setting [8]); 96% (active) in assay [6] (at 50.0 µM).

Turning to `Cc1cc(S(=O)(=O)Nc2n[nH]c(-c3ccccn3)n2)c(S)cc1Cl`, the growth inhibition in assay [1] (setting [7]) was -10%; in assay [1] (setting [8]), 92% (active); in assay [1] (at 50.0 µM), 73.8% (active); in assay [2] (setting [7]), 27%; in assay [2] (setting [8]), 84% (active); in assay [2] (at 50.0 µM), 53.8%. Moreover, the growth inhibition in assay [3] (setting [7]) was 18%; in assay [3] (setting [8]) it was 88% (active); in assay [3] (at 50.0 µM), 55%; in assay [4] (setting [7]) it was -4%; in assay [4] (setting [8]), 85% (active); in assay [4] (at 50.0 µM) it was 49%. In addition, the growth inhibition in assay [5] (setting [7]) was -29%; in assay [5] (setting [8]), 93% (active); in assay [5] (at 50.0 µM) it was 69.3%; in assay [6] (setting [7]) it was 0%; in assay [6] (setting [8]) it was 88% (active); in assay [6] (at 50.0 µM) it was 56%.
